PubChem BioAssay
The source made the active and inactive calls.

test: growth of efflux-deficient E. coli DRC39 – strain DRC39, OD650, 24 h, E. coli filamentation inducers, primary screen (AID 1178);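 note: growth measured as culture turbidity by optical density at 650 nm; test concentration not given here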; conditions: E. coli DRC39 acrAB, higher = more signal, called active from +8 up or from −8 down

z-score, inactive:
CC(C)CON=C1[C@H]2CCn3c(=O)n(-c4ccccc4)c(=O)n3[C@H]2[C@H](O)[C@@H]2O[C@H]12 0.276
COCC(=C=CC[C@@H](O)c1ccccc1OCCO)CCO 1.63
O=C1O[C@@H](c2ccccc2)[C@@H](c2ccccc2)N2[C@@H](c3ccc(OCCO)cc3)[C@]3(C(=O)Nc4ccc(C#CCCO)cc43)[C@@H](C(=O)N3CCCCCCC3)[C@H]12 -0.515
C#C[C@@H]1Oc2ccccc2S(=O)(=O)N2CCC[C@H]12 -0.689
CCCC[C@H]1OB(O)C[C@H]2C1=C(C)C[C@H]1C(=O)N(C)C(=O)[C@H]12 0.506
O=C1[C@H]2[C@H]3[C@H](O)[C@H](O)CC(=NOC[C@@H](O)COCc4ccco4)[C@H]3CC[C@H]2C(=O)N1c1cccc(Oc2ccccc2)c1 0.916
CC(C)[C@H](NC(=O)OC(C)(C)C)[C@@H](O)CC(=O)OC(C)(C)C -1.69
CO[C@H]1COC(=O)CC=C[C@H](C)[C@@H](NS(=O)(=O)c2ccc(C)cc2)COC(=O)CC=C[C@@H]1C -0.721
CCOC(=O)CCN1C(=O)[C@H]2[C@H]3[C@H](O)[C@H](O)CC(=O)[C@H]3CC[C@H]2C1=O 0.231
NC(=O)NCC#Cc1ccc2c(c1)[C@]1(C(=O)N2)[C@H](c2ccc(O)cc2)N2[C@H](c3ccccc3)[C@H](c3ccccc3)OC(=O)[C@H]2[C@@H]1C(=O)N1CCCCCCC1 1.04
CCOC(=O)C[C@H]1[C@H](OC(=O)c2ccc(C(=O)c3ccccc3)cc2)[C@@H](NC(=O)c2ccc(-c3ccccc3)cc2)c2cc(OCCCO)ccc2N1C(=O)c1ccc2ccccc2n1 0.254
O=C1[C@H]2[C@H]3[C@H](O)[C@H](O)CC(=NO[C@@H]4O[C@H](CO)[C@@H](O)[C@H](O)[C@H]4O)[C@@H]3CC[C@H]2C(=O)N1Cc1ccccc1 0.405
CC(C)(C)N1C(=O)[C@H]2[C@H]3[C@H](O)[C@H](O)CC(=NOCc4ccccc4)[C@@H]3CC[C@H]2C1=O -0.474
C[C@@H](c1ccccc1)N1C(=O)[C@H]2[C@H]3[C@H](O)C=CC(=O)[C@@H]3CC[C@H]2C1=O 0.0826
CC(C)(C)N1C(=O)[C@H]2[C@H]3[C@H](O)[C@H](O)CC(=NO[C@@H]4O[C@H](CO)[C@@H](O)[C@H](O)[C@H]4O)[C@@H]3CC[C@H]2C1=O 0.398
CCOC(=O)NN=C1C[C@@H](O)[C@@H](O)[C@@H]2[C@@H]3C(=O)N(C(C)(C)C)C(=O)[C@@H]3CC[C@@H]12 -0.654
COC(=O)[C@H](C)NC(=O)CCC1CC(OC(=O)NCCc2ccc(F)cc2)CC2(CCCC(COC(=O)NCCc3ccc(Cl)cc3)O2)O1 (some centres not stated) 0.718
COc1ccccc1CN1C(=O)c2ccccc2[C@@H](C(=O)NCC(F)(F)F)[C@@H]1c1ccc(CO)cc1 0.796
C[C@H]1Cc2c(-c3ccccc3)nc3c(c2CO1)CN(CCOc1ccccc1)CC3 1.67
COCCCNC(=O)[C@@]1(CCS(=O)(=O)c2ccccc2)N=C(c2ccc(OCCCO)cc2)O[C@H]1c1ccccc1 1.34
O=C1CCCC2OC12C(O)CCc1ccccc1 (configuration not stated) 0.637
COC(=O)CC=C[C@H](C)[C@@H](OCc1ccccc1Br)C(C)C 0.824
CO[C@H]1COC(=O)[C@@H]2CCCN2C(=O)[C@@H](C)COC(=O)CC=C[C@@H]1C 0.488
CC(C)=CCCC(C)=CCON=C1[C@H]2CCn3c(=O)n(C)c(=O)n3[C@H]2[C@H](O)[C@@H]2O[C@H]12 0.119
CN1C(=O)C2C=CC(C(O)C(c3ccccc3)c3ccccc3)N(NC(=O)OC(C)(C)C)C2C1=O (configuration not stated) -0.963
CCOC(=O)CCN1C(=O)[C@H]2[C@H]3[C@H](O)[C@H](O)CC(=NNC(=O)OCc4ccc(OC)cc4)[C@@H]3CC[C@H]2C1=O 0.149
CC(CCC(=O)OC[C@H]1O[C@H](C#Cc2ccccc2)C=C[C@@H]1Oc1ccc(C)cc1)=NO[C@@H](C)c1cn([C@H](CO)Cc2ccccc2)nn1 -0.26
